# Only some compounds are listed: those with a hit (about 2% of all), similar ones and a draw of the others.
# ARNT TACC3 PPI = disruptors of ARNT/TACC3 protein interaction, primary screen, biochemical, AlphaScreen, single concentration; Transforming acidic coiled-coil-containing protein 3 (Homo sapiens), Q9Y6A5; AlphaScreen His-ARNT PAS-B/GST-TACC3 binding, luminescence; TACC3 fragment carries E629A point mutation; inhibition, % at 9.99 µM; 390,000 tested, 0.66% active; AID 623870, 2012;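 active means mean inhibition of replicates at least 50% and at least half of replicates each reaching 50%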;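 further: 0% = complete ARNT plus TACC3 wells and 100% = ARNT alone without TACC3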
# Neddyl block = inhibitors of cullin neddylation, primary screen, biochemical, TR-FRET, uHTS, NAE and Ubc12; NEDD8-conjugating enzyme Ubc12 (Homo sapiens) + NEDD8-activating enzyme E1 regulatory …; inhibition, % at 25 µM; 360,000 tested, 0.58% active; AID 651699, 2012; in the data active means inhibition above about 36%
# Target sequence (P61081 whole entry, looked up): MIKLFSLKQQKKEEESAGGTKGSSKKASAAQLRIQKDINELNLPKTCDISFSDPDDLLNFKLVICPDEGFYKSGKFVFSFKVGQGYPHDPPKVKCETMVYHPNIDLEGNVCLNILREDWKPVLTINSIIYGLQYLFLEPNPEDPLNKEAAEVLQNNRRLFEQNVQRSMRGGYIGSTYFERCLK
# Target sequence (Q13564 whole entry, looked up): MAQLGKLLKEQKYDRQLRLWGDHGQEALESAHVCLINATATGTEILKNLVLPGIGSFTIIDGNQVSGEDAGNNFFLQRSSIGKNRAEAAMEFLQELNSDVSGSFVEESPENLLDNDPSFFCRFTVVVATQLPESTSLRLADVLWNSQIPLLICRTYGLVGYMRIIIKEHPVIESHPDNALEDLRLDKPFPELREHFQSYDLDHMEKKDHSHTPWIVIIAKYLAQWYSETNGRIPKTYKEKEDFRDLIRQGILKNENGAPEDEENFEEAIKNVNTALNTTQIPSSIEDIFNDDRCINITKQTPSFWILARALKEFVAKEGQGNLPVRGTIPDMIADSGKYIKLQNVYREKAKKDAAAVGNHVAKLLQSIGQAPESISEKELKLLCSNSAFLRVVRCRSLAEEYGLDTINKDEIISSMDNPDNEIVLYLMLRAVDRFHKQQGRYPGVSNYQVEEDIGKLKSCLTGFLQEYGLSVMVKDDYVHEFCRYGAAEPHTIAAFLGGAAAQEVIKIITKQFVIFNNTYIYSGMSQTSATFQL
# DAGLB inh = DAGLB lipase inhibitors, primary screen, biochemical, fluorescence, HTS | Diacylglycerol lipase-beta (Homo sapiens), Q8NCG7 | HEK293T DAGLB membrane lysate, EnzChek fluorogenic substrate | inhibition, % at 5.17 µM | 340,000 tested, 0.059% active | AID 504411, 2011; in the data active means inhibition above about 34%;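 further: 0% = enzyme with vehicle and 100% = wells lacking enzyme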
# sPLA2-III inh = human group III sPLA2 inhibitors, primary screen, biochemical, QFRET, BODIPY PC-A2 liposome substrate; Group 3 secretory phospholipase A2 (Homo sapiens), Q9NZ20; QFRET BODIPY PC-A2 liposome hydrolysis, fluorescence; inhibition, % at 12.2 µM; 370,000 tested, 0.56% active; AID 743126, 2013;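 active means inhibition above mean plus 3 SD of compounds lying within the high and low control bounds, cut at about 19% in these data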;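 further: 0% = median of test compound wells and 100% = no enzyme DMSO wells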
# NadD block = inhibitors of S. aureus NadD, primary screen, biochemical, colorimetric, uHTS; Nicotinate-nucleotide adenylyltransferase NadD (Staphylococcus aureus N315); purified NadD enzyme, colorimetric absorbance read-out; inhibition, % at 20 µM; 360,000 tested, 0.78% active; in the data active means inhibition above about 26%
# * = called active by the depositor; x = not tested or not shown; + = active, no number.
SMILES,ARNT TACC3 PPI,Neddyl block,DAGLB inh,sPLA2-III inh,NadD block
Cc1[nH]c2c(C)cccc2c1CCNC(=O)c1ccc2c(c1[N+](=O)[O-])C(=O)c1ccccc1C2=O,-8,-26,18,-4,35*
CCNC(=O)[C@H]1[C@H](CO)[C@H]2Cn3c(ccc(-c4ccc(OC)cc4)c3=O)[C@@H]1N2CC,-5,x,x,x,x
CCOC(=O)c1cnc(-n2nc(C)cc2C)nc1NC,48*,30,1,-2,-3
CCCC#Cc1ccc2c(c1)O[C@H](CN(C)C(=O)C1CC1)[C@H](C)CN([C@H](C)CO)S2(=O)=O,50*,x,x,x,x
COc1cc(C2Nc3cccc4cccc(c34)N2)ccc1OC(C)=O,3,-5,3,x,47*
COc1ccc(S(=O)(=O)Nc2ccc3c(c2)CC(=O)N([C@H](C)CO)C[C@@H](C)[C@H](CN(C)C(=O)Nc2cccc4ccccc24)O3)cc1,-2,x,x,x,x
C#CCOc1ccc(Br)cc1C(c1c(C)[nH][nH]c1=O)c1c(C)[nH][nH]c1=O,-6,-4,0,-62,1
Cc1ccc(CNc2ccc(O)cc2)cc1,24*,-35,5,-6,11
CC(C)(C)C1=Nn2c(nnc2-c2ccccn2)SC1,72*,-4,1,5,8
O=C(N/N=C/c1cccc2cccnc12)c1ccccc1O,72*,-14,-2,-6,4
CCNC(=O)C[C@H]1CC[C@H]2[C@@H](COC[C@@H](O)CN2Cc2ccncc2)O1,-10,x,x,x,x
O=C(O)c1cc(-c2ccc(/C=C3\NC(=O)N(c4ccc(Cl)cc4)C3=O)o2)ccc1Cl,x,65*,3,-9,16
CCS(=O)(=O)N[C@H]1C=C[C@@H](CC(=O)NCc2ccc(Cl)cc2)O[C@H]1CO,2,x,x,x,x
COC(=O)C(CC#Cc1ccc2c(c1)[C@]1(C(=O)N2)[C@H](c2ccccc2OCCO)N2[C@H](c3ccccc3)[C@H](c3ccccc3)OC(=O)[C@H]2[C@@H]1C(=O)N1CCCCCCC1)C(=O)OC,-17,x,x,x,x
CCc1nc(N2CCCCC2)c2oc3ccccc3c2n1,-25,5,-14,5,-1
Cc1ccc(/C(O)=C2/C(=O)C(=O)OC2c2ccc(Cl)cc2)cc1 (configuration not stated),1,-13,21,7,13
O=C(COC(=O)c1cc(=O)c2ccccc2o1)Nc1c(F)c(F)c(F)c(F)c1F,0,9,2,-2,-3
CN(C)CCCNC(=O)[C@H]1[C@H](CO)[C@H]2Cn3c(cccc3=O)[C@@H]1N2CC1CC1,3,x,x,x,x
COC(=O)/C=C1\S/C(=N/NC(=O)c2ccccc2)NC1=O,-8,-15,-1,-4,4
O=C(Nc1ccc(C(F)(F)F)cc1)N[C@@H]1C=C[C@@H](CC(=O)N2CCCCC2)O[C@H]1CO,46*,x,x,x,x
CC(C)(C)c1ccc(OCc2ccc(C(=O)N/N=C/c3ccc(O)c(O)c3)cc2)cc1,-2,15,5,5,72*
CC(OC(=O)c1c2c(nc3ccccc13)/C(=C\c1ccc3c(c1)OCO3)CCC2)C(=O)Nc1ccc(S(N)(=O)=O)cc1 (configuration not stated),-11,30,-79,x,44*
COc1ccc(-n2cc(CNCC3CCOCC3)c(-c3cccc(F)c3)n2)cc1,0,x,-4,-9,-4
C/C(=C\c1ccc2c(c1)OCO2)C1Nc2cccc3cccc(c23)N1,1,-23,10,7,33*
O=C(CCCCn1ccc(=O)[nH]c1=O)Nc1ccc(O)c(C(=O)O)c1,-14,39*,-1,-1,2
SMILES,ARNT TACC3 PPI,Neddyl block,DAGLB inh,sPLA2-III inh,NadD block
Cc1ccc(C(=O)Nc2nnc(CC(=O)N/N=C/c3ccc(O)c(O)c3)s2)cc1,-29,12,5,-16,37*
O=C(C[C@H]1CC[C@@H](NC(=O)Nc2ccc(F)cc2)[C@@H](CO)O1)NCc1ccccn1,7,x,x,x,x
C[C@H]1CN([C@@H](C)CO)C(=O)c2cc(-c3cccc(C#N)c3)cnc2O[C@H]1CN(C)C(=O)c1cnccn1,-2,x,x,x,x
CCCC[n+]1ccn(-c2nc3ccccc3nc2[N-]S(=O)(=O)c2ccc(Cl)cc2)c1,20,-47,0,3,10
COCCNC(=O)COC(=O)c1cc(-c2ccc(OC)cc2)nc2ccccc12,-4,44*,-7,-13,0
CC12N=C3SCc4ccccc4CN3[C@H](c3ccccc3O1)[C@H]2CO[Si](C)(C)C(C)(C)C,7,x,x,x,x
Fc1ccc(Nc2nc(NCc3ccco3)c3ccccc3n2)cc1,3,43*,-2,-3,6
CCOC(=O)C1=C(CC)OC(N)=C(C#N)C1c1ccc(OC)c(OC)c1OC (configuration not stated),15*,8,5,-10,2
Cc1ccc(CNC(=O)c2ccc(N3CCC4(CC3)CC(c3cccc(Br)c3)=NO4)c(NC(=O)c3ccccc3)c2)cc1,3,-35,-1,-4,24
Cc1nc2ncccn2c1-c1csc(Nc2ccccc2)n1,58*,20,0,11,-2
C[C@H]1CN([C@@H](C)CO)C(=O)c2cc(/C=C/c3ccccc3)cnc2O[C@H]1CN(C)Cc1cncnc1,-5,x,x,x,x
CCCC(=O)Nc1ccc2c(c1)C(=O)N(C)C[C@@H](OC)[C@@H](C)CN(C(C)=O)[C@H](C)CO2,-1,x,x,x,x
COCc1cn(CC[C@@H]2CC[C@H](NC(=O)Nc3ccc(OC)cc3)[C@@H](CO)O2)nn1,-8,x,x,x,x
CCOC(=O)C1CCN(c2nc(N)c3c(N)nc(SCC(=O)O)cc3c2C#N)CC1,52*,16,-9,1,12
C[C@@H]1CN([C@@H](C)CO)C(=O)c2cccc(NS(C)(=O)=O)c2O[C@@H]1CN(C)C(=O)Nc1ccc2c(c1)OCO2,+,x,x,x,x
COc1ccc(NC(=O)N(C)C[C@@H]2Oc3ccc(NS(=O)(=O)c4cn(C)cn4)cc3C(=O)N([C@H](C)CO)C[C@H]2C)cc1,+,x,x,x,x
CC(C)(C)c1ccc(-c2csc(N3CCC(C(N)=O)CC3)n2)cc1,x,x,x,10,x
NC1=NC(=O)/C(=C/c2ccccc2OS(=O)(=O)c2ccccc2)S1,-3,16,-2,-13,-3
COc1ccc(NC(=O)C(=O)N/N=C/c2cc(C)n(-c3cccc(Cl)c3Cl)c2C)c(OC)c1,3,26,-3,1,36*
C/C(=N\NC(=O)c1cc2ccccc2cc1O)c1ccccn1,69*,2,-2,13,8
COc1ccc(-c2cc(C(=O)OCC(=O)NC3CC3)c3ccccc3n2)cc1,-1,56*,-3,2,-6
COc1cc2c(cc1OC)CN(C(=O)[C@H]1[C@@H]3C(=O)O[C@@H](c4ccccc4)[C@@H](c4ccccc4)N3[C@@H](c3ccccc3OCCO)[C@]13C(=O)Nc1ccc(C#CC4=CCCCC4)cc13)CC2,31,x,x,x,x

# Bioassay records deposited in PubChem by several laboratories.
